NR3A LBD binder: binders of NR3A ligand-binding domain, primary screen, biophysical, differential scanning fluorimetry, uHTS; Glutamate receptor ionotropic, NMDA 3A (GRIN3A) ligand-binding domain; NR3A LBD differential scanning fluorimetry, Tm shift; 0% = protein alone, 100% = glycine-bound protein; Tm shift relative to glycine control, % at 25 µM; 2.5% of 340,000 active; AID 1259313, 2017;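 active = melting temperature shift of at least 10% of the positive control shift, at one fixed dose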
dFosB act-1: activators of delta FosB homodimer, primary screen, biochemical, fluorescence polarization, TAMRA-CDK5 oligo, single point. 0.99% of 340,000 active. activation, % at 25 µM. purified delta FosB; percent of positive-control signal above neutral wells. Protein FosB (Mus musculus), P13346;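 active = mean activation above about 17%, with every replicate also reaching it, limit read from the data, passing the limit was not always enough; inconclusive = only one of the two conditions met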
Target sequence (P13346 whole entry, looked up): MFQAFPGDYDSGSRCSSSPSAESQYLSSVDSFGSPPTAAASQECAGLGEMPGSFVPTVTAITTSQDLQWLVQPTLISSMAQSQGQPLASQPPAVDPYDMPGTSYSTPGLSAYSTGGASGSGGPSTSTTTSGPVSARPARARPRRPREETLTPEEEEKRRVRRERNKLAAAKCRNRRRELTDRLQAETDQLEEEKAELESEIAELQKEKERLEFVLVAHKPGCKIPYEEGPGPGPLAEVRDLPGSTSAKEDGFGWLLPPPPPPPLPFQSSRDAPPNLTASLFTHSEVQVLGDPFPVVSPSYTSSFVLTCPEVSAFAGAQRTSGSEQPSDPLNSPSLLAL
NALP1 yeast inh: NALP1 inflammasome inhibitors in reconstituted yeast, colorimetric, S. cerevisiae, triplicate retest. inhibition, % at 10 µM. 0.61% of 280,000 active. AID 2071, 2009. S. cerevisiae NALP1/ASC/caspase-1 growth, X-gal OD620, 72 h; in the data active = inhibition mostly above about 24%, no sharp cut-off; inactive = mostly below about 32%
UBC13 polyUb: UBC13 polyubiquitin chain formation inhibitors, primary screen, biochemical, TR-FRET, uHTS. inhibition, % at 20 µM. Ubiquitin-conjugating enzyme E2 N (Homo sapiens), P61088. AID 485273, 2010. 0.47% of 330,000 active; in the data active = inhibition above about 45%, passing the limit was not always enough; inconclusive = no clear call, values can overlap the other calls
Target sequence (P61088 whole entry, looked up): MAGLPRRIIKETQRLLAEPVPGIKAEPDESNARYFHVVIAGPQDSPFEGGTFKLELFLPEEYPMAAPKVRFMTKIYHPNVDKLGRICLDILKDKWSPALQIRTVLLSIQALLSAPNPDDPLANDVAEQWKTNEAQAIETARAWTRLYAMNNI
Yeast superoxide: reduction of superoxide in aged yeast, primary screen, HTS; S. cerevisiae aged cells, superoxide DHE fluorescence; stronger effect = lower value; superoxide response (% of plate mean), % at 10 µM; 0.18% of 330,000 active;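 active = superoxide response under a set limit, about three screen SD below normal, cut at about 65% in these data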;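 also: yeast aged for seven days with compound at 30 °C before DHE staining; 100% = average MFI of all compound-treated wells on the plate with controls excluded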
dFosB act-2: activators of mouse delta FosB DNA binding, confirmation, biochemical, fluorescence polarization, TAMRA-CDK5 oligo, cherry-picked samples; activation, % at 24.9 µM; purified delta FosB; normalised: neutral wells 0, positive control 100; 2,400 tested, under 10 active; shares compounds with dFosB act-1;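 active = highest replicate activation at or above 34% and every replicate reaching that threshold; inconclusive = meets only one of the two criteria; inactive = meets neither criterion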;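 also: higher polarization means more probe DNA bound by delta FosB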
Active calls of the source: *; ? = inconclusive; · = not tested or not shown. This is a sample that favours compounds with a hit; in the whole collection about 4.3% have one here.

SMILES | NR3A LBD binder | dFosB act-1 | NALP1 yeast inh | UBC13 polyUb | Yeast superoxide | dFosB act-2
CCOC(=O)c1cnc(SCc2nc(N)nc(Nc3ccccc3)n2)nc1N | -6.3 | 34.5* | -9.1 | -0.2 | 101.9 | -0.9
CCN1CCN(C(C)CCc2ccccc2)CC1 (configuration not stated) | -2.2 | -1.0 | -11.5 | 4.6 | 94.7 | ·
O=C(Nc1ccc(NC(=O)c2sc3ccccc3c2Cl)cc1Cl)c1ccco1 | -0.5 | 41.0* | 16.8 | 1.3 | 99.8 | 3.2
CS(=O)(=O)c1ccc2nc(NC(=O)Nc3ccccc3F)sc2c1 | 3.5 | 19.9* | 27.9 | 10.6 | 95.3 | 0.0
COc1ccc(-n2nc(C(=O)NCC(=O)Nc3cccc(Cl)c3)c3ccccc3c2=O)cc1OC | -1.3 | 99.7* | 24.8 | -10.5 | 99.9 | 7.4
Cc1ccc(N/N=C(\C#N)C(N)=S)c(C)c1 | -1.7 | 0.7 | 43.5 | · | 93.7 | ·
Cc1ccc(O)c(-c2cc(C(F)(F)C(F)F)nc(-c3ccccc3)n2)c1 | -0.3 | -2.8 | 13.0 | -15.2 | 93.1 | ·
COc1ccc(CCNc2ccc(C(CC(N)=O)NC(=O)c3ccccc3)cc2[N+](=O)[O-])cc1 (configuration not stated) | -13.5 | 31.9* | · | -53.7 | 97.3 | -1.6
CC1CC(C)CN(S(=O)(=O)c2ccc(C(=O)Nc3sccc3C(N)=O)cc2)C1 (configuration not stated) | -1.8 | 28.6* | 25.0 | -7.8 | 102.5 | 1.9
COc1ccc(S(=O)(=O)N/N=C/c2ccc(OCCN3CCOCC3)c(OC)c2)cc1 | -0.9 | -4.1 | 23.9 | 0.1 | 94.1 | ·
Nc1ccccc1SC1CC(=O)N(c2ccc(Cl)c(Cl)c2)C1=O (configuration not stated) | 9.0 | 26.5* | 23.9 | 7.4 | 97.5 | 1.8
Cc1nc(SC(C)C(=O)Nc2c(C)n(C)n(-c3ccccc3)c2=O)nc(C)c1C (configuration not stated) | 1.2 | -0.2 | · | 10.3 | 102.5 | ·
O=C(COC(=O)c1cc([N+](=O)[O-])ccc1NCCO)Nc1cccc(S(=O)(=O)N2CCCC2)c1 | 0.9 | 30.6* | · | -5.3 | 89.3 | 1.4
CSc1ccc(Cn2nnc(C(=O)Nc3ccc(C)c(C)c3)c2N)cc1 | 0.5 | -8.7 | -16.5 | -21.7 | 103.4 | ·
CSCC[C@H](NC(=O)OC(C)(C)C)C(=O)N1CCC(C(=O)NCC(=O)Nc2ccc(C)cc2)CC1 | 0.0 | -6.4 | -8.8 | 3.8 | 132.5 | ·
CCN(c1ccccc1)S(=O)(=O)c1cc(C(=O)OC2CCOC2=O)ccc1C (configuration not stated) | -3.0 | -6.8 | · | -4.3 | 99.6 | ·
O=C(O)CC1SC(N/N=C/c2ccc(Br)cc2)NC1=O (configuration not stated) | -1.9 | -0.7 | 2.5 | -13.4 | 107.4 | ·
O=C(CSc1nnc(NC(=O)C2CC2)s1)Nc1cccc(F)c1 | 14.5* | 28.4* | 18.4 | -0.4 | 92.9 | -1.3
Cc1cc(C)c(OCC(=O)NCC2COc3ccccc3O2)c(C)c1 (configuration not stated) | 0.3 | -10.3 | · | 5.4 | 116.2 | ·
CCOc1cc(/C=N/NC(N)=O)ccc1OCC(=O)Nc1ccc(C)c(C)c1 | -2.3 | -27.2 | 9.7 | 1.1 | 88.1 | ·
C/C(=N/O)c1ccc2c(c1)OCCOCCOc1cc(/C(C)=N/O)ccc1OCCOCCO2 | 0.2 | 21.4* | 40.8 | 0.2 | 107.6 | 5.0
Cc1cccc(C)c1NC(=O)CNC(=O)c1cccc(S(=O)(=O)NCc2cccs2)c1 | 1.0 | 23.8* | · | -11.4 | 104.5 | -2.1
Cc1ccccc1C(=O)Nc1nnc(CC(=O)N/N=C/c2ccncc2)s1 | -0.9 | 38.3* | 1.5 | 17.8 | 97.0 | -0.1
CCN(CC)CCn1c2ccccc2c2cnc(N)c(C#N)c21 | -1.4 | 61.9* | 5.2 | 19.0 | 111.0 | -0.8
O=C(CCc1ccccc1)Nc1nc2n(n1)C(c1ccccc1)CC(=O)N2 (configuration not stated) | -0.3 | 27.0* | 12.3 | -2.0 | 93.1 | -0.7
SMILES | NR3A LBD binder | dFosB act-1 | NALP1 yeast inh | UBC13 polyUb | Yeast superoxide | dFosB act-2
COc1ccc(C)cc1NC(=O)CCC(=O)Nc1nnc(C2CCCCC2)s1 | -3.4 | 40.0* | 18.7 | 1.5 | 105.5 | -8.2
O=C(/C=C/c1ccccc1)Nc1cc(S(=O)(=O)N2CCOCC2)ccc1N1CCOCC1 | 0.2 | -10.6 | · | -3.8 | · | ·
COC(=O)c1cccc(S(=O)(=O)N2CCOCC2)c1 | -3.9 | 1.7 | 16.6 | 0.9 | 96.6 | ·
CNc1ccc(C(=O)OCC(=O)NCc2ccc3c(c2)OCO3)cc1[N+](=O)[O-] | 1.2 | 35.8* | · | -12.7 | 92.8 | -0.9
O=[N+]([O-])c1ccc(OCCOc2ccccc2/C=N/n2cnnc2)cc1 | 0.1 | 35.9* | 33.8* | -5.0 | 101.1 | 5.4
COc1ccc(Cn2c(=S)[nH]c3cc(C(=O)NCc4cccnc4)ccc3c2=O)cc1 | -16.8 | 24.1* | 12.3 | -1.7 | 94.5 | 1.2
CCc1ccc(Nc2n[n+](C)c(-c3ccncc3)s2)cc1 | -7.1 | 5.8 | 14.2 | -1.6 | 103.2 | ·
Cc1cc(C)c(NC(=O)CN2C(=O)NC(CCc3ccccc3)C2=O)c(C)c1 (configuration not stated) | -0.6 | -7.3 | -5.8 | -1.3 | 94.0 | ·
COc1ccc(NC(=O)Cc2nnc(SCC(=O)c3ccccc3)n2C)cc1 | -1.3 | -7.0 | 11.9 | -1.9 | 107.5 | ·
COC(=O)c1cc(OC)c(OC)cc1NC(=O)c1cc(OC)cc(OC)c1 | -1.8 | 23.2* | -12.3 | 33.0 | 90.0 | -4.2
Clc1ccc2c(NCc3ccccc3)ccnc2c1 | -2.4 | -0.8 | 32.0 | 1.2 | 90.1 | ·
COc1ccc(S(=O)(=O)N2CCN(c3nc(-c4cccnc4)nc4ccccc34)CC2)cc1 | -1.7 | 17.8* | · | -12.4 | 106.5 | -1.1
O=C(Nc1nc(-c2cccnc2)cs1)c1ccccc1Cl | 0.0 | 24.4* | 9.6 | -15.5 | 84.8 | 6.7
COc1cc([N+](=O)[O-])cc(/C=N/NC(=O)c2cncc(Br)c2)c1O | -6.0 | -0.1 | -7.0 | -64.9 | 94.6 | ·
Cc1ccc(/C=N/NC(=O)c2nnn(-c3nonc3N)c2C(C)C)o1 | -2.9 | -2.0 | 18.1 | -8.2 | 92.7 | ·
Cc1ccc(C(=O)NNC(=O)c2cc(C)nc3ccccc23)cc1 | 0.1 | -10.9 | · | 5.8 | 108.0 | ·
Cc1ccc(NC(=O)Cn2nnc(C(=O)NCCc3ccccc3)c2N)cc1Cl | -9.9 | 18.6* | 3.5 | 11.0 | 102.4 | 1.8
COc1cccc(C(=O)Nc2ccc(NC(=O)c3ccco3)nc2)c1 | 1.3 | -8.4 | 16.4 | -9.4 | 104.8 | ·
O=C(Nc1ncn[nH]1)c1cc(S(=O)(=O)Nc2cccc(C(F)(F)F)c2)ccc1Cl | -3.2 | 57.5* | -4.6 | -15.8 | 102.3 | 0.9
CCOC(=O)c1cnc(SCC(=O)Nc2cc(C(F)(F)F)ccc2N2CCOCC2)nc1N | 1.2 | 20.5* | 31.4 | 1.7 | 100.5 | -1.0
CCc1nnc(NC(=O)CSc2nc(N)c(NC(=O)c3ccc(OC)cc3)c(=O)[nH]2)s1 | 0.2 | 47.6* | 1.4 | 0.8 | 105.9 | -3.6

Bioassay records (PubChem)
